{
  "source": "PubChem BioAssay (NCATS)",
  "note": "Calls of active or inactive are those of the source. Entries that show only a call come without a potency. Calls follow the shape of the dose curve; as a rule, active = well fitted curve in the direction sought with a large enough effect; inconclusive = small, poorly fitted or top-dose-only effect, or another doubt; inactive = no such curve, though single readings can be large or run the other way.",
  "data": [
    {"molecular_target": "T1, Hexokinase-4 (Homo sapiens) + Glucokinase regulatory protein (Homo sapiens) (UniProt P35557+Q14397)", "T1 sequence (P35557 whole entry, looked up)": "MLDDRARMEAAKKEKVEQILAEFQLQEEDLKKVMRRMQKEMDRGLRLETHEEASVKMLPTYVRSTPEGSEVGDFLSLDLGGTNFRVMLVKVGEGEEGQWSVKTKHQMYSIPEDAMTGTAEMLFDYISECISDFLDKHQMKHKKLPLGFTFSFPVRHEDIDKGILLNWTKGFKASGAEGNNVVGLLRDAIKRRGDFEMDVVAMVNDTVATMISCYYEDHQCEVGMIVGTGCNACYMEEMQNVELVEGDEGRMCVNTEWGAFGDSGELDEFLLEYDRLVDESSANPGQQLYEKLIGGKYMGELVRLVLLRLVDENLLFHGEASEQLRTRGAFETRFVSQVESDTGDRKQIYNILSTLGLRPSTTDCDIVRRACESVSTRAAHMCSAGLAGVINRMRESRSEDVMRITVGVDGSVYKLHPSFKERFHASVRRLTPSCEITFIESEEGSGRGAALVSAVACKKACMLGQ", "T1 sequence (Q14397 whole entry, looked up)": "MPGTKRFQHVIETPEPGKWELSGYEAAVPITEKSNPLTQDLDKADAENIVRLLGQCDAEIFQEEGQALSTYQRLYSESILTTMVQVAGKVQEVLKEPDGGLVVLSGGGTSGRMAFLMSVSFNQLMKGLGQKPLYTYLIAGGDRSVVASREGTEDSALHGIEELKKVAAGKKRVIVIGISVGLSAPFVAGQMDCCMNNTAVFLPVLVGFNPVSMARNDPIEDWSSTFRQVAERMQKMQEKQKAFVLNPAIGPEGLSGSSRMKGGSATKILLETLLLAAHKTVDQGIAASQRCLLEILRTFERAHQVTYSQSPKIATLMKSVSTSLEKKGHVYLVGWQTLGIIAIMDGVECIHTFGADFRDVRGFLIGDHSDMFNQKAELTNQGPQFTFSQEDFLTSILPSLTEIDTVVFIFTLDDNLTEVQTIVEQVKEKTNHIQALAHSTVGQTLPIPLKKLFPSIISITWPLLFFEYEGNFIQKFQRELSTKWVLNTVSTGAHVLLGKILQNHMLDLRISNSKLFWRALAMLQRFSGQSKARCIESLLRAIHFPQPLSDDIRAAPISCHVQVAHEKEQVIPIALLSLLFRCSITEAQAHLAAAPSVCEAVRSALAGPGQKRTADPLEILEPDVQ", "assay": "qHTS assay for inhibitors of recombinant human GCK-GKRP interaction: ADP-Glo assay (AID 743206)", "conditions": "ADP-Glo luminescence, 60 min; series mostly up to 76.9 µM", "in_short": "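Pin-transferred compounds meet a 15 nM GST-GCK/15 nM FLAG-GKRP/2 uM S6P mix (dispense concentrations). ATP is then added to 0.4 mM final with 5 mM glucose, and the reaction runs 60 min at room temperature. ADP is quantified luminescently.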", "values": [
      {"smiles": "CCCCS(=N)(=O)CC[C@H](N)C(=O)O", "note": "(stereo partly specified)", "Potency": "inactive"},
      {"smiles": "CSC(=N)N", "Potency": "inactive"},
      {"smiles": "C[C@H]1CC2C3CCC4=CC(=O)C=C[C@]4(C)[C@@]3(Cl)[C@@H](O)C[C@]2(C)[C@@]1(O)C(=O)CO", "note": "(stereo partly specified)", "Potency": "inactive"},
      {"smiles": "CN1Cc2sccc2C(c2ccc(O)c(O)c2)C1", "note": "(stereo unspecified)", "Potency": "inactive"},
      {"smiles": "OCC1NCC(O)C(O)C1O", "note": "(stereo unspecified)", "Potency": "inactive"},
      {"smiles": "O=C(O)Cc1c[nH]c2ccc(O)cc12", "Potency": "inactive"},
      {"smiles": "CCOC(=O)C12CC1/C(=N/O)c1ccccc1O2", "note": "(stereo unspecified)", "Potency": "inactive"},
      {"smiles": "Nc1ccc(N2C(=O)c3ccccc3C2=O)c(Cl)c1", "Potency": "inactive"},
      {"smiles": "C=CC[C@H](N)C(=O)O", "Potency": "inactive"},
      {"smiles": "COc1ccc2c(c1)c(CC(=O)O)c(C)n2C(=O)c1ccccc1", "Potency": "inactive"},
      {"smiles": "CC(N)=O", "Potency": "inactive"},
      {"smiles": "N#C/C(=C\\c1ccc(O)c(O)c1)C(=O)NCCc1ccccc1", "Potency": "inactive"},
      {"smiles": "NCC(O)C1CCCCCCC1", "note": "(stereo unspecified)", "Potency": "inactive"},
      {"smiles": "C[N+](C)(C)CC=O", "Potency": "inactive"},
      {"smiles": "CC(=O)NNC(=O)N1Cc2ccccc2Oc2ccc(Cl)cc21", "Potency": "inactive"},
      {"smiles": "CCCn1c(=O)c2c(ncn2C)n(CCC)c1=O", "Potency": "inactive"},
      {"smiles": "COc1ccc(CCn2nnnc2C2(c3ccc(C)cc3)CC2)cc1", "Potency": "inactive"},
      {"smiles": "CNCCNS(=O)(=O)c1cccc2cnccc12", "Potency": "inactive"},
      {"smiles": "CN(C)S(=O)(=O)c1ccc2c(c1)/C(=C/c1cc3c([nH]1)CCCC3)C(=O)N2", "Potency": "inactive"},
      {"smiles": "O=c1onc2n1-c1cc(Br)ccc1OC2", "Potency": "inactive"},
      {"smiles": "Fc1ccc(CN(C2=NCCN2)c2c(Cl)cccc2Cl)cc1", "Potency": "inactive"},
      {"smiles": "NCCC1CCCC(CCN)N1", "note": "(stereo unspecified)", "Potency": "inactive"},
      {"smiles": "O=C(O)C1=CCCNC1", "Potency": "inactive"},
      {"smiles": "Cn1c(=O)c2[nH]c(-c3ccc(S(=O)(=O)O)cc3)nc2n(C)c1=O", "Potency": "inactive"},
      {"smiles": "N[C@H]1CONC1=O", "Potency": "inactive"},
      {"smiles": "CC1CNCCN1S(=O)(=O)c1cccc2cnccc12", "note": "(stereo unspecified)", "Potency": "inactive"},
      {"smiles": "CCCCOc1cc(CC2CNC(=O)N2)ccc1OC", "note": "(stereo unspecified)", "Potency": "inactive"},
      {"smiles": "CC(C)(C)NCC(O)COc1cccc2[nH]c(=O)[nH]c12", "note": "(stereo unspecified)", "Potency": "inactive"},
      {"smiles": "O=C(O)c1ccccc1Nc1ccccc1", "Potency": "inactive"},
      {"smiles": "N=S(=O)(O)Cc1noc2ccccc12", "Potency": "inactive"},
      {"smiles": "CCN(CC)CCCCCCCCOC(=O)c1cc(OC)c(OC)c(OC)c1", "Potency": "inactive"},
      {"smiles": "O=c1[nH]c2cc(Cl)ccc2c(O)c1-c1ccc(Oc2ccccc2)cc1", "Potency": "inactive"},
      {"smiles": "Nc1nc2c(cnn2CCc2ccccc2)c2nc(-c3ccco3)nn12", "Potency": "inactive"},
      {"smiles": "NS(=O)(=O)c1cccc2c1c([N+](=O)[O-])cc1nc(O)c(O)nc12", "Potency": "inactive"},
      {"smiles": "Oc1cc(O)c2c(c1)O[C@H](c1ccc(O)c(O)c1)[C@@H](O)C2", "Potency": "inactive"},
      {"smiles": "Cc1ccc([N+](=O)[O-])cc1S(=O)(=O)N(C)C", "Potency": "inactive"},
      {"smiles": "COc1cc(/C=C(\\C#N)C(=O)c2ccc(O)c(O)c2)cc(I)c1O", "Potency": "inactive"},
      {"smiles": "CNc1ncnc2c1ncn2[C@H]1C[C@H](OP(=O)(O)O)[C@@H](COP(=O)(O)O)O1", "Potency": "inactive"}
    ]},
    {"molecular_target": "T1, Hexokinase-4 (Homo sapiens) + Glucokinase regulatory protein (Homo sapiens)", "assay": "qHTS assay for inhibitors of recombinant human GCK-GKRP interaction: HTRF assay (AID 743207)", "conditions": "recombinant GCK-GKRP HTRF binding, 60 min, with sorbitol-6-phosphate; series mostly up to 57.5 µM", "in_short": "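Steps: dispense GCK–GKRP complex (5 nM each, GST- and FLAG-tagged) with 2 uM S6P; pin in compounds; add XL665/Eu-cryptate-labelled antibodies; incubate 60 min at room temperature; read time-resolved FRET at 665 and 615 nm.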", "values": [
      {"smiles": "CCCCS(=N)(=O)CC[C@H](N)C(=O)O", "note": "(stereo partly specified)", "Potency": "inactive"},
      {"smiles": "CSC(=N)N", "Potency": "inactive"},
      {"smiles": "C[C@H]1CC2C3CCC4=CC(=O)C=C[C@]4(C)[C@@]3(Cl)[C@@H](O)C[C@]2(C)[C@@]1(O)C(=O)CO", "note": "(stereo partly specified)", "Potency": "inactive"},
      {"smiles": "CN1Cc2sccc2C(c2ccc(O)c(O)c2)C1", "note": "(stereo unspecified)", "Potency": "inactive"},
      {"smiles": "OCC1NCC(O)C(O)C1O", "note": "(stereo unspecified)", "Potency": "inactive"},
      {"smiles": "O=C(O)Cc1c[nH]c2ccc(O)cc12", "Potency": "inactive"},
      {"smiles": "CCOC(=O)C12CC1/C(=N/O)c1ccccc1O2", "note": "(stereo unspecified)", "Potency": "inactive"},
      {"smiles": "Nc1ccc(N2C(=O)c3ccccc3C2=O)c(Cl)c1", "Potency": "inactive"},
      {"smiles": "C=CC[C@H](N)C(=O)O", "Potency": "inactive"},
      {"smiles": "COc1ccc2c(c1)c(CC(=O)O)c(C)n2C(=O)c1ccccc1", "Potency": "inactive"},
      {"smiles": "CC(N)=O", "Potency": "inactive"},
      {"smiles": "N#C/C(=C\\c1ccc(O)c(O)c1)C(=O)NCCc1ccccc1", "Potency": "inactive"},
      {"smiles": "NCC(O)C1CCCCCCC1", "note": "(stereo unspecified)", "Potency": "inactive"},
      {"smiles": "C[N+](C)(C)CC=O", "Potency": "inactive"},
      {"smiles": "CC(=O)NNC(=O)N1Cc2ccccc2Oc2ccc(Cl)cc21", "Potency": "inactive"},
      {"smiles": "CCCn1c(=O)c2c(ncn2C)n(CCC)c1=O", "Potency": "inactive"},
      {"smiles": "COc1ccc(CCn2nnnc2C2(c3ccc(C)cc3)CC2)cc1", "Potency": "inactive"},
      {"smiles": "CNCCNS(=O)(=O)c1cccc2cnccc12", "Potency": "inactive"},
      {"smiles": "CN(C)S(=O)(=O)c1ccc2c(c1)/C(=C/c1cc3c([nH]1)CCCC3)C(=O)N2", "Potency": "inactive"},
      {"smiles": "O=c1onc2n1-c1cc(Br)ccc1OC2", "Potency": "inactive"},
      {"smiles": "Fc1ccc(CN(C2=NCCN2)c2c(Cl)cccc2Cl)cc1", "Potency": "inactive"},
      {"smiles": "NCCC1CCCC(CCN)N1", "note": "(stereo unspecified)", "Potency": "inactive"},
      {"smiles": "O=C(O)C1=CCCNC1", "Potency": "inactive"},
      {"smiles": "Cn1c(=O)c2[nH]c(-c3ccc(S(=O)(=O)O)cc3)nc2n(C)c1=O", "Potency": "inactive"},
      {"smiles": "N[C@H]1CONC1=O", "Potency": "inactive"},
      {"smiles": "CC1CNCCN1S(=O)(=O)c1cccc2cnccc12", "note": "(stereo unspecified)", "Potency": "inactive"},
      {"smiles": "CCCCOc1cc(CC2CNC(=O)N2)ccc1OC", "note": "(stereo unspecified)", "Potency": "inactive"},
      {"smiles": "CC(C)(C)NCC(O)COc1cccc2[nH]c(=O)[nH]c12", "note": "(stereo unspecified)", "Potency": "inactive"},
      {"smiles": "O=C(O)c1ccccc1Nc1ccccc1", "Potency": "inactive"},
      {"smiles": "N=S(=O)(O)Cc1noc2ccccc12", "Potency": "inactive"},
      {"smiles": "CCN(CC)CCCCCCCCOC(=O)c1cc(OC)c(OC)c(OC)c1", "Potency": "inactive"},
      {"smiles": "O=c1[nH]c2cc(Cl)ccc2c(O)c1-c1ccc(Oc2ccccc2)cc1", "Potency": "inactive"},
      {"smiles": "Nc1nc2c(cnn2CCc2ccccc2)c2nc(-c3ccco3)nn12", "Potency": "inactive"},
      {"smiles": "NS(=O)(=O)c1cccc2c1c([N+](=O)[O-])cc1nc(O)c(O)nc12", "Potency": "inactive"},
      {"smiles": "Oc1cc(O)c2c(c1)O[C@H](c1ccc(O)c(O)c1)[C@@H](O)C2", "Potency": "inactive"},
      {"smiles": "Cc1ccc([N+](=O)[O-])cc1S(=O)(=O)N(C)C", "Potency": "inactive"},
      {"smiles": "COc1cc(/C=C(\\C#N)C(=O)c2ccc(O)c(O)c2)cc(I)c1O", "Potency": "inactive"},
      {"smiles": "CNc1ncnc2c1ncn2[C@H]1C[C@H](OP(=O)(O)O)[C@@H](COP(=O)(O)O)O1", "Potency": "inactive"}
    ]}
  ]
}
